Each structure is given as a SMILES string. Values joined by “and” are separate entries in the source; they are usually repeats but may differ in a detail not shown here. Equal values may be shown once. Read-outs that look alike come from different tables or passages of the source.

Assay [1] deals with RIPK5. To be noted: concentration: 1 μM, replicates: in singlicate; n = 1.
Assay [2] deals with ROCK1. To be noted: concentration: 1 μM, replicates: in singlicate, n = 1.
Assay [3] has as its system ROCK2. To be noted: concentration: 1 μM, replicates: in singlicate, n = 1.
In assay [4] the test system is ROS1. The settings on record: concentration: 1 μM, replicates: in singlicate, n = 1.
Assay [5] deals with RPS6KA4(Kin.Dom.1-N-terminal). To be noted: concentration: 1 μM, replicates: in singlicate, n = 1.
The subject of assay [6] is RPS6KA4(Kin.Dom.2-C-terminal). To be noted: concentration: 1 μM, replicates: in singlicate; n = 1.
The subject of assay [7] is RPS6KA5(Kin.Dom.1-N-terminal). The settings on record: concentration: 1 μM, replicates: in singlicate, n = 1.
Assay [8] relates to RPS6KA5(Kin.Dom.2-C-terminal). The settings on record: concentration: 1 μM, replicates: in singlicate, n = 1.
In assay [9] the test system is T1, RSK1(Kin.Dom.1-N-terminal).
T1 construct: gene RPS6KA1
The settings on record: concentration: 1 μM, replicates: in singlicate, n = 1.

Assay [10] deals with T2, RSK1(Kin.Dom.2-C-terminal).
T2 construct: gene RPS6KA1
To be noted: concentration: 1 μM, replicates: in singlicate; n = 1.
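Note: KINOMEscan kinase panel screen.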

`CN1c2ccc(NCc3ccc(F)cc3)cc2-c2c(cnn2C)S1(=O)=O`: the “%Inh” value in [1], in assay [2], in assay [3], in [4], in assay [5] and in assay [6] was 0% each time. In addition, the “%Inh” value in [7] came out at 0%; in [8], 0%; in [9], 0%; in [10] it was 20%.
On to `Fc1ccc(-c2nn3c(OCC(F)(F)F)cccc3c2-c2ccncc2)cc1` [GW514784], for which the “%Inh” value in assay [1] is recorded as 0%; in [2], 36%; in [3], 34%; in assay [4] it was 13%; in assay [5] it was 10%; in [6], 0%. Besides, the “%Inh” value in assay [7] amounted to 12%; in assay [8], 13%; in assay [9], 6%; in assay [10], 29%.
For `CC(C)(CN)c1nc(-c2ccc(Cl)c(O)c2)c(-c2ccncc2)[nH]1.O=C(O)C(F)(F)F` [SB-477794], the “%Inh” value in assay [1] is 0%; in [2] (1 µM) it was 28% and 43%; in assay [3] (1 µM), 49% and 40%; in assay [4] (1 µM), 15% and 53%; in [5] (1 µM) it was 0% and 23%; in [6], 0%. Besides, the “%Inh” value is 5% and 0% in [7] (1 µM); 7% and 36% in assay [8] (1 µM); 16% and 15% in assay [9] (1 µM); 35% in [10].
On to `COc1cc(Nc2nccc(N3CCC(NC(=O)c4cccc(NC(C)=O)c4)C3)n2)cc(OC)c1OC` (centres unmarked) [GSK1379754], for which the “%Inh” value amounted to 0% in [1]; 32% in [2]; 49% in assay [3]; 44% in [4]; 23% in assay [5]; 0% in assay [6]. The “%Inh” value was determined as 11% in [7], 0% in assay [8], 58% in [9] and 0% in assay [10].
Consider `Nc1nccc(-c2c(-c3ccc(F)cc3)ncn2C2CCN(CC(F)(F)F)CC2)n1` [SB-236560], for which the “%Inh” value in assay [1] came out at 13%; in assay [2], 38%; in assay [3], 49%; in assay [4] it was 14%; in [5], 0%; in assay [6], 0%. Also, the “%Inh” value in assay [7] turned out to be 0%; in [8], 0%; in [9], 0%; in assay [10] it was 27%.
For the compound `COc1ccc(Nc2nccc(N3CCC(NC(=O)Nc4cccc(C(C)=O)c4)C3)n2)cc1` (centres unmarked) [GSK1379731], the “%Inh” value in assay [1] worked out at 0%; in [2], 25%; in [3] it was 0%; in assay [4], 4%; in assay [5], 2%; in [6], 0%. The “%Inh” value in assay [7], in [8], in [9] and in assay [10] was 0% in each case.
On to `Cn1cc(-c2ccc3c(c2)CCN3C(=O)Cc2ccccc2Cl)c2c(N)ncnc21` [GSK2608885], for which the “%Inh” value in assay [1] was determined as 13%; in [2], 1%; in [3], 0%; in assay [4], 86%; in assay [5], 36%; in [6], 0%. Besides, the “%Inh” value is on record as 32% in assay [7], 3% in [8], 99.2% in [9] and 30% in [10].
In the case of `c1ccc(-c2cc(-c3c[nH]nc3-c3ccccn3)ccn2)cc1` [GW576604], the “%Inh” value in assay [1] was 0%; in [2] it was 10%; in assay [3], 30%; in [4], 21%; in [5], 0%; in assay [6], 0%. Besides, the “%Inh” value in assay [7] is listed as 0%; in [8], 3%; in assay [9] it was 0%; in [10], 1%.
Turning to `Cc1cccc(-c2nc(Nc3ccc4ncsc4c3)c3ccccc3n2)n1` [GW867588], the “%Inh” value in assay [1] was found to be 24%; in assay [2], 45%; in [3] it was 13%; in assay [4] it was 17%; in [5] it was 30%; in assay [6], 0%. In addition, the “%Inh” value stood at 0% in assay [7], 8% in [8], 0% in assay [9] and 16% in assay [10].
As to `COc1ccc(COc2cc(-n3cnc4ccccc43)sc2C(N)=O)cc1` [GSK1024304], the “%Inh” value in assay [1] came out at 0%; in assay [2] it was 9%; in [3] it was 20%; in assay [4], 0%; in [5], 0%; in [6], 0%. Also, the “%Inh” value in [7] is recorded as 3%; in [8], 13%; in assay [9] it was 6%; in assay [10] it was 0%.
Consider `COc1ccc(Nc2nccc(N3CCC(NC(=O)Nc4cc(C)ccc4C)C3)n2)cc1` (centres unmarked) [GSK1379741], for which the “%Inh” value is 0% in [1]; 14% in [2]; 0% in assay [3]; 0% in assay [4]; 0% in assay [5]; 0% in [6]. Also, the “%Inh” value in [7] is 8%; in assay [8], 19%; in assay [9], 6%; in assay [10], 0%.
Turning to `COCCNC(=O)c1ccc(-c2cc(C(=O)NC3CC3)cc(F)c2C)cc1` [GW868318], the “%Inh” value in assay [1] is given as 38%; in [2], 37%; in assay [3], 47%; in assay [4], 5%; in assay [5], 36%; in assay [6], 6%. The “%Inh” value in [7] was 18%; in assay [8] it was 21%; in assay [9], 21%; in assay [10], 18%.
Regarding `CNc1ncnc2[nH]ncc12` [SKF-18355], the “%Inh” value in assay [1] stood at 8%; in assay [2] it was 91.5%; in [3], 84%; in assay [4], 0%; in assay [5], 23%; in assay [6], 0%. Besides, the “%Inh” value stood at 0% in assay [7], 17% in assay [8], 0% in assay [9] and 15% in assay [10].
For the compound `CN(C(=O)c1ccc(-c2cc(-c3c[nH]nc3-c3ccccn3)ccn2)cc1)C1CCOCC1` [GW810083], the “%Inh” value in [1] came to 0%; in [2], 31%; in assay [3] it was 20%; in [4] it was 0%; in assay [5], 0%; in assay [6], 0%. The “%Inh” value in assay [7], in [8], in assay [9] and in [10] was 0% throughout.
For the compound `CCc1nc(-c2cccc(C)c2)c(-c2ccnc(NCc3ccccc3)c2)s1`, the “%Inh” value in assay [1] is 14%; in assay [2], 0%; in [3], 0%; in assay [4] it was 0%; in [5] it was 0%; in [6], 1%. Also, the “%Inh” value in assay [7] was 1%; in assay [8], 4%; in [9], 0%; in [10], 57%.
Consider `N#Cc1ccc(-c2cc(-c3c[nH]nc3-c3ccccn3)ccn2)cc1` [GW693028], for which the “%Inh” value in assay [1] was found to be 0%; in assay [2], 28%; in assay [3], 3%; in [4], 0%; in assay [5] it was 5%; in assay [6], 0%. Moreover, the “%Inh” value turned out to be 19% in assay [7], 10% in [8], 13% in assay [9] and 0% in assay [10].
`NS(=O)(=O)CCc1cccc(Nc2nccc(-c3c(-c4cccc(NC(=O)c5c(F)cccc5F)c4)nn4ccccc34)n2)c1` [GSK336735]: the “%Inh” value was 10% in assay [1]; 24% in assay [2]; 0% in assay [3]; 79% in assay [4]; 53% in assay [5]; 0% in [6]. In addition, the “%Inh” value turned out to be 63% in assay [7], 6% in assay [8], 100% in assay [9] and 0% in assay [10].
In the case of `Cc1nnc(-c2ccc(C)c(-c3ccc(C(=O)Nc4ccc(NS(C)(=O)=O)cc4)cc3)c2)o1` [GW702865], the “%Inh” value in [1] was 4%; in [2], 0%; in assay [3], 11%; in assay [4] it was 0%; in assay [5], 1%; in [6], 0%. Moreover, the “%Inh” value in assay [7] is reported as 0%; in [8], 17%; in assay [9] it was 13%; in [10], 0%.
Turning to `Cc1ccc(NC(=O)c2ccnc(N3CCN(C)CC3)c2)cc1-c1ccc(C(=O)NCC2CC2)cc1` [GW775604], the “%Inh” value is listed as 0% in assay [1]; 41% in assay [2]; 0% in [3]; 0% in [4]; 10% in assay [5]; 0% in assay [6]. The “%Inh” value in assay [7], in [8], in [9] and in assay [10] was 0% throughout.
For `Cl.Oc1cccc(Nc2ccnc3cc(-c4ccncc4)ccc23)c1` [GW494601], the “%Inh” value in assay [1] is listed as 0%; in assay [2], 88%; in assay [3], 72%; in [4], 34%; in assay [5] it was 0%; in [6], 0%. Further, the “%Inh” value in assay [7] stood at 16%; in assay [8], 16%; in assay [9] it was 0%; in assay [10] it was 13%.

For the origin of these results see publication PMC5540273 (PLoS ONE, 2017).
